Shown are actives, neighbours in structure and some others; about 13% of the full set was active somewhere.
USP17 block – blocks human USP17 ubiquitin-rhodamine cleavage | A8MUK1 | purified USP17, Ub-rhodamine cleavage fluorescence, 3 h | inhibition, % at 50 µM | 47,000 tested, 6.5% active | AID 1645855
USP8 inh – human USP8 deubiquitinase inhibition | P40818 | inhibition, % at 20 µM | purified USP8, Ub-rhodamine cleavage fluorescence, 30 min | 47,000 tested, 4.2% active
Target sequence (P40818 whole entry, looked up): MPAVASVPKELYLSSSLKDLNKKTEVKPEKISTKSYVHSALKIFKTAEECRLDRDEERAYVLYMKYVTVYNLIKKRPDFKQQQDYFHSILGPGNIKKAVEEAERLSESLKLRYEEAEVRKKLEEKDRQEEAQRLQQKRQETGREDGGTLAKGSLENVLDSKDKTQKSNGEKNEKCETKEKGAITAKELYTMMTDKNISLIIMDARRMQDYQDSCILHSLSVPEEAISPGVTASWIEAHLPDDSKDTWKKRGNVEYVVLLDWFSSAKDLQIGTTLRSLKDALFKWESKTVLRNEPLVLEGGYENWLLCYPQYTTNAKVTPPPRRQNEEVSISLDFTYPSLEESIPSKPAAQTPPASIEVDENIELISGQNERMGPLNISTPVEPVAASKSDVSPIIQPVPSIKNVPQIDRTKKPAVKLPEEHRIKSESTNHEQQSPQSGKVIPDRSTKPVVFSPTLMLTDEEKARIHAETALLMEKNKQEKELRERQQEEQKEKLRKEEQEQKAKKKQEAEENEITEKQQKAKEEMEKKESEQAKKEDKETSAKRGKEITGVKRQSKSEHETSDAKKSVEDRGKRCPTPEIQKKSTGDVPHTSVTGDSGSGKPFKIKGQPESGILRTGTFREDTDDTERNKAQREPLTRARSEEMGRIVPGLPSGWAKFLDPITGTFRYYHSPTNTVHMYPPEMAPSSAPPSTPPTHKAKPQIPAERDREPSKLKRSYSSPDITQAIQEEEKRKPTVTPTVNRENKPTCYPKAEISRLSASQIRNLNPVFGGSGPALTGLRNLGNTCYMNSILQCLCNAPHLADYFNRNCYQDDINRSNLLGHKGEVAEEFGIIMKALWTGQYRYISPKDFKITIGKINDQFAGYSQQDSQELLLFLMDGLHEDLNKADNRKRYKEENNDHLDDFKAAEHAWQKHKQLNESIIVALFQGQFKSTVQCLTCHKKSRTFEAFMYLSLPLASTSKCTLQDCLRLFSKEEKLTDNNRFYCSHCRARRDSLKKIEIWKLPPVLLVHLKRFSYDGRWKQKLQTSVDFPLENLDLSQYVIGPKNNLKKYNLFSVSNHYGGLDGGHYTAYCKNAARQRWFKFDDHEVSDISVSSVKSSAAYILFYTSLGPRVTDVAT
USP28 inh – blocks human USP28 ubiquitin-rhodamine cleavage; Q96RU2; purified USP28, Ub-rhodamine cleavage fluorescence, 30 min; inhibition, % at 25 µM; 47,000 tested, 3% active
USP30 block – blocks human USP30 ubiquitin-rhodamine cleavage; inhibition, % at 25 µM; purified USP30, Ub-rhodamine cleavage fluorescence; AID 1645860; 47,000 tested, 5.3% active; Q70CQ3
USP10 block – inhibitors of human USP10 deubiquitinase. Q14694. purified USP10, Ub-rhodamine fluorescence, 60 min. inhibition, % at 20 µM. 47,000 tested, 1.1% active
Of the large screens only hits and unclear results are named; the others gave an inactive call. Rule as the data show it: active = inhibition above about 30%; inactive = the rest.

COC(=O)c1cc(C#N)c(NCc2ccccc2)nc1C	USP17 block 58.8
CO[C@H]1C[C@@H]2CC[C@@H](C)[C@@](O)(O2)C(=O)C(=O)N2CCCC[C@H]2C(=O)O[C@@H]([C@H](C)C[C@@H]2CC[C@@H](O)[C@H](OC)C2)CC(=O)[C@H](C)/C=C(\C)[C@@H](O)CC(=O)[C@H](C)C[C@H](C)/C=C/C=C/C=C/1C	none
COc1ccc(O)c(C(=O)OCc2cc(=O)oc3ccc4ccccc4c23)c1	USP17 block 50.9, USP8 inh 36.7
c1csc(-c2nc(NC3CCCc4ccccc43)c3ccccc3n2)c1 (stereo not drawn)	none
O=C(CCCCn1c(=O)c2ccccc2n(Cc2ccccc2F)c1=O)NCCc1ccccc1	USP17 block 56
OCCn1c(-c2ccccc2)cn2c(-c3ccccc3)c(-c3ccccc3)nc12	USP8 inh 58
COc1cccc(-c2[nH]ncc2CN2CCc3nc(N4CCN(C)CC4)[nH]c(=O)c3CC2)c1	none
COc1ccc(CCN(C)c2ncnc3c2[nH]c2ccccc23)cc1OC	none
Cc1sc(NC(=O)Cn2nnc3ccccc32)nc1-c1ccc2c(c1)CCN2C(=O)c1ccccc1F	USP8 inh 50, USP10 block 56
CCn1c(SCC(=O)c2c(N)n(CC(C)C)c(=O)n(C)c2=O)nnc1-c1ccccc1	USP17 block 58
COc1cccc(NC(=O)C(C(=O)Nc2cccc(OC)c2)c2ccccc2)c1	none
O=C(Nc1cccc(F)c1)c1c(O)c2cnn(Cc3ccccc3)c2[nH]c1=O	USP8 inh 61
COc1ccc(NC(=O)CCOc2ccccc2C)cc1S(=O)(=O)Nc1cc(C)ccc1Br	USP30 block 34.8
COc1ccc(N(CC(=O)N2c3ccccc3CC2C)S(=O)(=O)c2ccc(Cl)c([N+](=O)[O-])c2)cc1 (stereo not drawn)	none
CC(=O)N1CCn2c(c(C(=O)Nc3ccc(Cl)cc3)c3cccnc32)C1	none
CN(C)c1cc(C(=O)NC2CCCCC2)nc2ccnn12	none
COc1cccc(OCCCn2c(C(C)NC(=O)c3ccco3)nc3ccccc32)c1 (stereo not drawn)	USP17 block 50.8
COCCn1c(C)c(C)c(S(=O)(=O)c2ccccc2)c1NC(=O)c1ccccc1OC	none
O=C1COc2ccc(C(=O)COC(=O)c3ccccc3O)cc2N1	USP17 block 36
O=C(O)CCCCCN1C(=O)CC(c2ccc(Cl)cc2)CC1=O	USP17 block 76, USP8 inh 55, USP28 inh 32
O=C(Nc1ccc(Br)cc1F)c1cc(S(=O)(=O)NCCc2ccccc2)ccc1F	USP30 block 36.0
O=C(Cn1c(=O)c2sccc2n(CC(=O)OCc2ccccc2)c1=O)NCc1ccccc1Cl	none
Cc1cccc(NC(=O)Cn2c(C)cc(=O)n3nc(-c4cccs4)nc23)c1	USP17 block 47
Cc1ccc(Cl)cc1NC(=O)c1cc(-c2ccccn2)n[nH]1	USP17 block 73
OCCNc1nc(-c2ccccc2)nc2c1oc1ccccc12	USP17 block 60.3, USP30 block 70.9
CC(=O)C1C(=O)C=C(c2ccccc2)CC1c1ccccc1 (stereo not drawn)	USP17 block 32
COc1cccc(C(=O)NCc2[nH]nc3ccccc23)c1	USP17 block 57, USP8 inh 84
COc1ccc(Cl)cc1S(=O)(=O)N1CCc2nc(C)ncc2C1	none
Cn1c(N)c(C(=O)CSc2nnc(COc3ccc(Cl)cc3)n2Cc2ccccc2)c(=O)n(C)c1=O	none
CC(C)N1CCN(C(=O)CN2CCC3(CCC2=O)NC(=O)c2ccccc2N3)CC1 (stereo not drawn)	USP8 inh 31.8
COc1ccc(OC[C@@H]2C3CCC(C3)N2C(=O)c2snnc2C)cc1 (stereo partly drawn)	none
COc1ccc(CCN(C)C(=O)COc2ncnc3ccccc23)cc1OC	USP30 block 32.1 (no result: USP17 block)
COc1ccc(-n2c(-c3ccccc3)cn3c(-c4ccccc4)c(-c4ccccc4)nc23)cc1	USP17 block 55, USP8 inh 80, USP30 block 59
CC(C)NC(=O)C(=O)NCCN1CCN(S(=O)(=O)c2ccc3ccccc3c2)CC1	none
Cc1noc(C)c1CCC(=O)N1CCN(CC2CCCO2)CC1 (stereo not drawn)	none
COc1ccc(CC(=O)Nc2cccc(-c3nc4ncccc4o3)c2)cc1OC	USP28 inh 54.8
O=C1OC(C(=O)N2CCN(c3ccccc3)CC2)Cc2ccccc21 (stereo not drawn)	none
Cc1cccc(-n2nc(C)c3c2NC(=O)CC3C(=O)c2ccc3c(c2)OCO3)c1 (stereo not drawn)	none
CN1CCCC(c2nnc3n2CCN(C(=O)c2cc4ccc(F)cc4[nH]2)CC3)C1 (stereo not drawn)	none
CCN(CCCNC(=O)CCc1nnc2n(CCCOC(C)C)c(=O)c3ccccc3n12)c1cccc(C)c1	none
CCC1=NS(=O)(=O)c2cccnc2N1c1ccc(CC)cc1	none
Cc1c(CC(=O)NCCC(=O)O)c(=O)oc2cc(O)c(Cl)cc12	none
CCOc1cc2[nH]c(=O)n(Cc3ccc(C(=O)NCCCN4CCC(C)CC4)cc3)c(=O)c2cc1OCC	USP30 block 35
CC(=O)N[C@@H]1C[C@H](c2ccc(F)cc2)O[C@@H]2CCCC[C@@H]12	none
COc1cnc(-c2ccccn2)nc1Sc1cccc(C(F)(F)F)c1	none
O=C(c1cc2nc(C3CC3)cc(C(F)(F)F)n2n1)N1CCn2ncnc2C1	none
CC1CC(=O)Nc2cc(S(=O)(=O)N3CCCc4ccccc43)ccc2S1 (stereo not drawn)	none
COc1ccc(C(=O)Nc2ccc(-c3nc4ncccc4o3)cc2)cc1Br	USP17 block 32.4
O=S(=O)(c1cccc(F)c1)N1CCc2nc3ccccc3n2CC1	USP17 block 90.7
O=C(Nc1ccccc1)N1C[C@@H]2c3nccn3-c3ccccc3[C@@H]2C1	none
O=C(Nc1ccc(OC(F)(F)F)cc1)NC1Cc2ccccc2C1	USP8 inh 42.4
Cc1nn(Cc2ccccc2)c2sc(C(=O)Nc3nc4ccccc4[nH]3)cc12	USP17 block 67, USP8 inh 84, USP30 block 44
COc1cccc(-c2cc(C(=O)Nc3cccc(C)c3)[nH]n2)c1	none
O=C(Nc1ccccc1)N1CCC(CCOc2ccccc2)CC1	none
CC(=O)N1CC2(CCN(C(=O)c3sc(C)nc3C)CC2)Nc2ccccc21	none
Cc1ccc(NC(=O)c2ccc3c(c2)N(C)CCS3)cc1	none (no result: USP28 inh, USP30 block)
COc1cc(NC(=O)CSc2nnc(-c3cnccn3)n2C)cc(OC)c1	none
O=C(Nc1cccc(-c2nc3ncccc3o2)c1)c1cccc(-c2cc3ccccc3oc2=O)c1	USP17 block 68.0, USP28 inh 69.5, USP30 block 67.2
CCN(C(=O)c1cc2c(s1)-c1ccccc1OC2)c1ccccc1F	USP28 inh 51.9
